A short description of assay [1]: qHTS assay to identify small molecule agonists of the estrogen receptor alpha (ER-alpha) signaling pathway in the presence of an antagonist - cell viability counter screen (AID 1259386).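 Also: series mostly up to about 92 µM; cells exposed to compounds for 22 h at 37 °C before the viability read; nearly all actives have a fitted effect of over 30% in size.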 The essentials:
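VM7Luc4E2, stripped-serum pre-culture 5 d; 24hr plating; +ICI-182,780 10.0nM final; cpds 15 conc, 22hr, 37C/5% CO2; CellTiter-Fluor added at 21hr, fluorescence 1hr later.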

For assay [2], the target named is Progesterone receptor (Homo sapiens) (UniProt P06401). The assay can be described thus: qHTS assay to identify small molecule agonists of the progesterone receptor (PR) signaling pathway (AID 1346784; calls by dose curve; also: nearly all actives have a fitted effect of over 30% in size). The essentials:
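Agonist mode, quantitative HTS format in a HEK 293T line expressing a UAS-controlled beta-lactamase reporter; 16 hr compound exposure at 37C in 2% charcoal-stripped FBS, then LiveBLAzer B/G FRET fluorescence.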

The target is the same in assay [3]. The assay can be described thus: qHTS assay to identify small molecule antagonists of the progesterone receptor (PR) signaling pathway (AID 1346795; active = well fitted inhibition curve with a large enough effect in the signal ratio in the repeat runs, not every such curve was filed as active; the % refers to the signal ratio; also: potency is read from the fitted curve at half-maximal effect). The gist of the method:
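HEK293T PR-UAS-bla reporter cells in charcoal-stripped serum (2%) received compound after a 6 hr settling period, followed by R5020 agonist at 1 nM final; 16 hr incubation preceded the FRET substrate step and fluorescence measurement.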

The nature of assay [4]: qHTS assay to identify small molecule antagonists of the progesterone receptor (PR) signaling pathway - cell viability counter screen (AID 1346798). Also: series mostly up to about 92 µM; nearly all actives have a fitted effect of over 50% in size. The gist of the method: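 Same-well multiplex: after 16 hr at 37C with compound and R5020 stimulation, HEK293T cells carrying a UAS-bla reporter received LiveBLAzer substrate (2 hr RT), then CellTiter-Glo (30 min RT) for luminescent viability.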

Assay [5] is described as follows: qHTS assay to identify small molecule agonists of the progesterone receptor (PR) signaling pathway - cell viability counter screen (AID 1346799; calls by dose curve; also: nearly all actives have a fitted effect of over 45% in size). The gist of the method: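 Counter screen for cytotoxicity: compound-treated PR-UAS-bla HEK293T cells (16 hr, 37C, 5% CO2) were assayed with CellTiter-Glo, luminescence measured after 30 min at room temperature.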
The nature of assay [6]: qHTS assay to identify small molecule antagonists of the TGF-beta/Smad signaling pathway - cell viability counter screen (AID 1346824). Also: nearly all actives have a fitted effect of over 50% in size. The essentials:
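Cytotoxicity counter-screen run in the same wells as the beta-lactamase Smad reporter read: CellTiter-Glo luminescence after 30 min at room temperature. HEK 293T SBE-bla cells had 5 hr compound exposure at 37 C with TGF-beta1 (0.25 ng/mL stock).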

Assay [7] can be described thus: qHTS assay to identify small molecule agonists of the TGF-beta/Smad signaling pathway - cell viability counter screen (AID 1346829). Also: top concentration of the series differs between compounds; nearly all actives have a fitted effect of over 45% in size. The gist of the method:
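CellTiter-Glo luminescence readout; SBE-bla HEK 293T cells, overnight plating, compound 5 hr at 37 C/5% CO2, then bla substrate 2 hr RT, then CellTiter-Glo 30 min RT.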

The nature of assay [8]: qHTS assay to identify small molecule agonists of the TGF-beta/Smad signaling pathway (AID 1346859; active = well fitted activation curve with a large enough effect in the signal ratio in the repeat runs, not every such curve was filed as active; the % refers to the signal ratio; also: series mostly up to about 77 µM). The gist of the method: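 Smad-responsive beta-lactamase reporter cells (HEK 293T) received compounds from DMSO stocks after overnight attachment, were incubated 5 hr, then treated 2 hr with FRET substrate before dual-emission fluorescence measurement (405 nm excitation).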

Assay [9] addresses Thyrotropin-releasing hormone receptor (Homo sapiens) (UniProt P34981). The assay can be described thus: qHTS assay to identify small molecule antagonists of the thyrotropin-releasing hormone receptor (TRHR) signaling pathway (AID 1346877; active = well fitted inhibition curve with a large enough effect in the repeat runs, not every such curve was filed as active; also: series mostly up to about 51 µM). The essentials:
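Intracellular calcium fluorescence, read kinetically every second over 3 min, reports TRH-evoked signalling in HEK293 cells carrying TRHR. Test compounds were added 5 min ahead of a 1 nM TRH challenge.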

Assay [10] has the same target. The assay can be described thus: qHTS assay to identify small molecule agonists of the thyrotropin-releasing hormone receptor (TRHR) signaling pathway (AID 1346891; calls by dose curve;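 also: HEK293 cells expressing TRHR with calcium dye readout; series mostly up to about 58 µM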). The essentials:
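Agonist-mode calcium mobilisation screen: TRHR-transfected HEK293 cells cultured overnight (18 h), dye-loaded for 2 h at 37 °C, exposed to compounds, and monitored by fluorescence for 3 min.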

The nature of assay [11]: Caspase-3/7 induction in HepG2 cells by small molecules, qHTS assay (AID 1346978). Also: nearly all actives have a fitted effect of over 15% in size. The gist of the method: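 Caspase-3/7 induction was measured by Caspase-Glo 3/7 luminescence (30 min, room temperature) after a 17 hr compound exposure of wild-type HepG2 cells seeded at 2,000 per well and pre-incubated 5 hr.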
A short description of assay [12]: Caspase-3/7 induction in CHO-K1 cells by small molecules, qHTS cell viability counter screen (AID 1346979). Also: nearly all actives have a fitted effect of over 35% in size. The essentials:
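In the same wells as the caspase read, viability of compound-treated wild-type CHO-K1 cells was assessed using CellTiter-Fluor, added after 16hr at 37C and measured by fluorescence following 1hr further incubation.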

Assay [13] can be described thus: Caspase-3/7 induction in CHO-K1 cells by small molecules, qHTS assay (AID 1346980). Also: nearly all actives have a fitted effect of over 15% in size. The gist of the method: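 Luminescent Caspase-Glo 3/7 read (30min, room temperature) quantified apoptosis induction. Cells were wild-type CHO-K1, treated with compound for 17hr at 37 C and 5% CO2.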
Assay [14] is described as follows: Caspase-3/7 induction in HepG2 cells by small molecules, qHTS cell viability counter screen (AID 1346981). Also: series mostly up to about 92 µM; nearly all actives have a fitted effect of over 30% in size. The essentials:
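HepG2, WT, 2,000 cells/well; 5 hr pre-incubation 37 C/5% CO2; compound pin-transferred from DMSO; 16 hr exposure; CellTiter-Fluor, 1 hr; fluorescence read.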

In assay [15] the target is Nuclear receptor subfamily 1 group I member 2 (Homo sapiens) (UniProt O75469). Kind of assay: Human pregnane X receptor (PXR) small molecule agonists, qHTS assay (AID 1346982). Also: nearly all actives have a fitted effect of over 35% in size. Also: potency is read from the fitted curve at half-maximal effect. The essentials:
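Luciferase signal from ONE-Glo (30 min, room temperature) measured activation of hPXR-driven CYP3A4 reporter expression in PXR-Luc HepG2 cells treated with compounds for 24 hr at 37 C.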

For assay [16], the target named is Cytochrome P450 2D6 (Homo sapiens) (UniProt P10635). The assay can be described thus: Cytochrome P450 Family 2 Subfamily D Member 6 (CYP2D6) small molecule antagonists: luciferase reporter qHTS assay (AID 1671196). Also: series mostly up to about 120 µM; nearly all actives have a fitted effect of over 50% in size. The essentials: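 Read-out is luminescence from luciferin formed by CYP2D6 turnover of a proluciferin substrate, recorded as relative luminescence units. Reactions ran 1 h at room temperature after NADPH regeneration solution was added.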
Cytochrome P450 2D6 (Homo sapiens), sequence (P10635 whole entry, looked up): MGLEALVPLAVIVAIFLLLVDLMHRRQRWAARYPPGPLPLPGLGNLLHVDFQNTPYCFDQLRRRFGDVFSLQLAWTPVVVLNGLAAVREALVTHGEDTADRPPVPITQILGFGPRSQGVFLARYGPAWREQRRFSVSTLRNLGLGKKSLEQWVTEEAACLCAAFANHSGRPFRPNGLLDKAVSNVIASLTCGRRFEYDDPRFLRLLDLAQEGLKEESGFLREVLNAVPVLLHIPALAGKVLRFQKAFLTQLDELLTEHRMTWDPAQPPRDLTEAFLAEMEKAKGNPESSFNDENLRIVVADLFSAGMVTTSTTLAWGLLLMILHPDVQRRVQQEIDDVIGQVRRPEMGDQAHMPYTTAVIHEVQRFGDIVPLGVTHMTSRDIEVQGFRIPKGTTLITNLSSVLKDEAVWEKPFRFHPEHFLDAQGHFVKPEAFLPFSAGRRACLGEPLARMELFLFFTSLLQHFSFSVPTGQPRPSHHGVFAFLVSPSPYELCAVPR

Assay [17] in a line: Human pregnane X receptor (PXR) small molecule agonists, qHTS cell viability counter screen (AID 1346977). Also: nearly all actives have a fitted effect of over 50% in size. The essentials:
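Measures live-cell protease fluorescence (CellTiter-Fluor) in PXR-Luc HepG2 cells treated 24hr with compounds at 37C. Cells had 5hr to attach before pin transfer of DMSO solutions.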

For assay [18], the target named is Nuclear receptor subfamily 1 group I member 2 (Rattus norvegicus) (UniProt Q9R1A7). Kind of assay: Rat pregnane X receptor (rPXR) activation by small molecules, qHTS assay (AID 1346983). Also: nearly all actives have a fitted effect of over 20% in size. Particulars: rPXR luciferase reporter cells, One-Glo luminescence, 24 h; hits give high values. The essentials: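 Luminescent readout (One-Glo luciferase, 30 min room temperature) followed 24 hr compound treatment at 37 C of rPXR cells plated 2,000 per well and preincubated 5hr; qHTS format with compounds delivered in DMSO.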
Nuclear receptor subfamily 1 group I member 2 (Rattus norvegicus), sequence (Q9R1A7 whole entry, looked up): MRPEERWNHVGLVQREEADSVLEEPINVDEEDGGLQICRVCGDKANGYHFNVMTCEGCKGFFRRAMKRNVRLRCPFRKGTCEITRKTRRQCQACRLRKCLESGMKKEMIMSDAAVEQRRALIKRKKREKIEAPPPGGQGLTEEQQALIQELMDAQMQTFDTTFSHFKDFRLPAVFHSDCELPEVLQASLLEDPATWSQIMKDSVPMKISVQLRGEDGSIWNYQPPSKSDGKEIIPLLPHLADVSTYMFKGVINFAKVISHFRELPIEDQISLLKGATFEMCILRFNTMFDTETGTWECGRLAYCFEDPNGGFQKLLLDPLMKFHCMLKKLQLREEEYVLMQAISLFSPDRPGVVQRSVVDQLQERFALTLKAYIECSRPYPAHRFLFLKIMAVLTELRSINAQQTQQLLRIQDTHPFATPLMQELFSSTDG

The target of assay [19] is Nuclear receptor subfamily 1 group I member 2 (Homo sapiens) (UniProt O75469). Kind of assay: Human pregnane X receptor (PXR) activation by small molecules, qHTS assay (AID 1346985). Also: nearly all actives have a fitted effect of over 40% in size. The essentials: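 DPX-2 cells (HepG2 co-transfected with a PXR response element and a CYP3A4-promoter luciferase construct) were seeded at 2,000 per well, rested 5 hr at 37C, then exposed to DMSO-dissolved compounds for 24 hr. Activation was read as luciferase luminescence.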
Nuclear receptor subfamily 1 group I member 2 (Homo sapiens), sequence (O75469 whole entry, looked up): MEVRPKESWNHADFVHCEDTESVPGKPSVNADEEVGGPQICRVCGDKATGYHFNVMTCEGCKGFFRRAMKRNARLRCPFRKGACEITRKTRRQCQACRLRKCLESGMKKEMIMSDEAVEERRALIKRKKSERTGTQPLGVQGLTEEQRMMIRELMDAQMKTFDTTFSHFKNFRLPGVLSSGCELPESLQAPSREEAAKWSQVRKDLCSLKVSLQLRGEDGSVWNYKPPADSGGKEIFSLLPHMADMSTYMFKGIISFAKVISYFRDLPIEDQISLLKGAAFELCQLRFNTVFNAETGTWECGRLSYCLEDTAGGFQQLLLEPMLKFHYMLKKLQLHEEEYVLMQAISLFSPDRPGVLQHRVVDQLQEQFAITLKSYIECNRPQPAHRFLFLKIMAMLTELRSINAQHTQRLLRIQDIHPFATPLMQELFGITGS

Consider seven compounds from PubChem BioAssay (Tox21).

Unmarked numbers belong to inactive results. Results filed as inconclusive are left out. Calls of active or inactive are those of the source. Unless noted, calls follow the shape of the dose curve; as a rule, active = well fitted curve in the direction sought with a large enough effect in the repeat runs; inconclusive = weak or mixed curves; inactive = no such curve, though single readings can be large; an effect the other way counts as inactive or inconclusive.
% is scaled to controls: 0 for no effect and ±100 for the full control effect.

Progesterone receptor (Homo sapiens), sequence (P06401 whole entry, looked up): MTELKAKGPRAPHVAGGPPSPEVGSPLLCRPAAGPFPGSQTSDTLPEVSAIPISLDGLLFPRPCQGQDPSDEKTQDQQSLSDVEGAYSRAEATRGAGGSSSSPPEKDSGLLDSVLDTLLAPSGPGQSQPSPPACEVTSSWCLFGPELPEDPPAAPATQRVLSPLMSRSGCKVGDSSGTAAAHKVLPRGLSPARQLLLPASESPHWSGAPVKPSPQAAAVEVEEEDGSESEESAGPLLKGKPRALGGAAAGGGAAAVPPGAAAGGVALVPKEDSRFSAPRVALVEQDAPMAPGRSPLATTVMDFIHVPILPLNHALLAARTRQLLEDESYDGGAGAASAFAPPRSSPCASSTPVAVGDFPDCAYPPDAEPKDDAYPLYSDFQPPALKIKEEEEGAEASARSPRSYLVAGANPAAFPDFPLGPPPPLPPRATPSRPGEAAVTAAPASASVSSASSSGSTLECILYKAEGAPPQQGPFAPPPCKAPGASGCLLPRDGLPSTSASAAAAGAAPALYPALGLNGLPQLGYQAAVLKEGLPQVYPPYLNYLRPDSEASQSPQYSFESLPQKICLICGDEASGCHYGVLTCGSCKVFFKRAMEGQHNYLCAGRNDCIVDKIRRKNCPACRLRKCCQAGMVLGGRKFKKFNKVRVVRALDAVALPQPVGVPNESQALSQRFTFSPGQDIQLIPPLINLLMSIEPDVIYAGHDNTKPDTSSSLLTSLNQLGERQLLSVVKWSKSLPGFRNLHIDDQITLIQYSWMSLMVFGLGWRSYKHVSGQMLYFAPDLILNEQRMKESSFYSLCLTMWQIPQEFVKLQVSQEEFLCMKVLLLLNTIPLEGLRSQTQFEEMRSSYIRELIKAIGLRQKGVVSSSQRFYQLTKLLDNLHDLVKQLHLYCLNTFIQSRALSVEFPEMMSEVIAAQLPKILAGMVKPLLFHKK
Thyrotropin-releasing hormone receptor (Homo sapiens), sequence (P34981 whole entry, looked up): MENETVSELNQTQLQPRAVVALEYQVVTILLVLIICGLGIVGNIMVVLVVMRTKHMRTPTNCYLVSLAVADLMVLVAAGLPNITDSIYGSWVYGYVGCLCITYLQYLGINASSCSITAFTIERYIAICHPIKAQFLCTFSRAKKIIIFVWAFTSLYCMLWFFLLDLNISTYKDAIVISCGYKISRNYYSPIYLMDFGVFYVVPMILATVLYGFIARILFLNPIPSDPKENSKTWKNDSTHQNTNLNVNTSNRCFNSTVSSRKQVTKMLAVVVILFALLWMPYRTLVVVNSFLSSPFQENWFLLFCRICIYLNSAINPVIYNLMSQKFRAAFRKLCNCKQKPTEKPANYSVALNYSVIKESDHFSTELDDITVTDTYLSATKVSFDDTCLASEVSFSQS

For `c1ccsc1`, the Potency entry in [1], in [2], in assay [3], in assay [4], in assay [5] and in assay [6] was “inactive” each time. The Potency entry in [7], in [8], in [9], in [11], in [12] and in assay [13] was “inactive” in each case. In addition, the Potency result in assay [14], in assay [15] and in assay [16] was “inactive” each time. In assay [10], the compound was called inactive.

For `CC(C)CCOC(=O)/C=C/c1ccccc1`, the Potency result in [1], in [2], in assay [3], in assay [4], in assay [5] and in [6] was “inactive” in each case. Further, the Potency result in [7], in [8], in assay [9], in [17], in assay [11] and in [12] was “inactive” in each case. Besides, the Potency entry in [13], in assay [14], in assay [15] and in assay [16] was “inactive” in each case. Further, the compound was called inactive in [10].

On to `CCCCCC(C)OC(=O)COc1ccc(Cl)c2cccnc12` (configuration not stated), for which the Potency result in [1], in assay [2], in [4], in assay [5], in assay [6] and in assay [7] was “inactive” throughout. Further, the Potency result in assay [8], in [9], in assay [17], in assay [11], in assay [13] and in assay [14] was “inactive” throughout. Besides, the Potency result in assay [16] was “inactive”. The Potency in assay [3] was 54.5 µM (active); in [15] it was 24.3 µM (active). Further, the outcome in assay [10] was inactive.

In the case of `COc1cccc(OC)c1C(=O)O`, the Potency result in [1], in [2], in [3], in assay [4], in assay [5] and in assay [6] was “inactive” throughout. Further, the Potency entry in assay [7], in [8], in assay [9], in [11], in [12] and in assay [14] was “inactive” throughout. The Potency entry in [15] and in assay [16] was “inactive” throughout. Also, in assay [10], the outcome was inactive.

Consider `CC(C)NC[C@@H](O)COc1ccc(CC(N)=O)cc1`, for which the Potency result in assay [1], in assay [2], in [3], in [4], in assay [5] and in [6] was “inactive” in each case. Further, the Potency entry in assay [7], in assay [8], in assay [9], in assay [11], in [12] and in [14] was “inactive” throughout. Moreover, the Potency result in assay [15] and in [19] was “inactive” in each case. The compound was classed as inactive in [10]. The max activation in assay [18] was -0.64%.

Consider `COC(=O)c1ccccc1C`, for which the Potency result in assay [1], in assay [2], in assay [3], in assay [4], in assay [5] and in [6] was “inactive” each time. The Potency entry in assay [7], in assay [8], in [17], in assay [11], in assay [12] and in assay [13] was “inactive” each time. Further, the Potency result in assay [14], in assay [15] and in assay [16] was “inactive” in each case.

With `CCC(=O)C(=O)CC`, the Potency result in assay [1], in [2], in assay [3], in assay [4], in assay [5] and in [6] was “inactive” throughout. Also, the Potency entry in assay [7], in [8], in assay [9], in assay [17], in assay [11] and in assay [12] was “inactive” in each case. For the same compound, the Potency entry in assay [13], in assay [14] and in assay [16] was “inactive” in each case. Besides, the call in assay [10] was inactive. Moreover, the Potency in assay [15] is 18 µM (active).
